Test systems include HCT-15 colon; HT29 colon; SNB-75 CNS; SNB-19 CNS; U251 CNS; PC-3 prostate; UACC-62 melanoma; LOX IMVI melanoma; SK-MEL-28 melanoma; SK-MEL-5 melanoma.
Holding throughout (assay): NCI-60 one-dose screen, 48 h (100 = growth as untreated, 0 = no growth, -100 = all killed)
Holding throughout (conditions): 10 µM unless noted

Compounds without any hit were thinned out: in the full panel of roughly 83,000, 20% have a hit.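 Testing used 96-well plates and a 48-hour single-concentration exposure. Example: -40 means 40% of the starting cells died.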 A number with no mark means an inactive call. The source made the active and inactive calls. Rule for the calls: active = growth percent below 10; inactive = the rest.

As to `Brc1ccc(-c2nnc3c4[nH]ccc4ncn23)cc1`, the growth was 88.6% with HCT-15 colon; 94.9% in the assay with HT29 colon; 95.6% with SNB-75 CNS; 95.5% in the assay with SNB-19 CNS; 100% with U251 CNS; 90.6% in the assay on PC-3 prostate. Also, the growth in the assay with UACC-62 melanoma is 72%; in the assay on LOX IMVI melanoma, 85.4%; in the assay with SK-MEL-28 melanoma it was 114%.

Take `CC(C)CSc1ncnc2nc[nH]c12`: the growth was 97.2% with HCT-15 colon; 99.5% in the assay on HT29 colon; 101% in the assay on SNB-75 CNS; 93.8% in the assay on SNB-19 CNS; 103% with U251 CNS; 81.7% in the assay on PC-3 prostate. Further, the growth with SK-MEL-5 melanoma was 95.6%; in the assay on UACC-62 melanoma, 84.8%; in the assay on SK-MEL-28 melanoma, 101%.

Turning to `O=C(O)c1cc([N+](=O)[O-])ccc1Br`, the growth in the assay on HCT-15 colon was 98.4%; in the assay with HT29 colon, 103%; in the assay on SNB-75 CNS, 89.5%; with SNB-19 CNS, 99.1%; with U251 CNS it was 96.3%; in the assay with PC-3 prostate it was 100%. In addition, the growth with SK-MEL-5 melanoma is 98.9%; in the assay with UACC-62 melanoma it was 91.9%; in the assay on SK-MEL-28 melanoma, 97.8%.

As for `Cc1ccc(S(=O)(=O)N/N=C2\CC3CCC2(C)C3(C)C)cc1` (configuration not stated), the growth is 99.7% in the assay with HCT-15 colon; 108% in the assay with HT29 colon; 81.8% in the assay with SNB-75 CNS; 98.1% in the assay with SNB-19 CNS; 96.1% in the assay with U251 CNS; 86.2% in the assay on PC-3 prostate. Further, the growth in the assay with UACC-62 melanoma is 77.2%; in the assay with LOX IMVI melanoma, 92.3%; in the assay on SK-MEL-28 melanoma, 102%.

With `COc1ccc(C2=C(c3cn(C)c4ccccc34)C(=O)OC2)cc1OC`, the growth in the assay on HCT-15 colon was 23.7%; in the assay on HT29 colon, 6.9% (active); with SNB-75 CNS it was -29.3% (active); with SNB-19 CNS, 38.3%; in the assay on U251 CNS, 35.1%; in the assay with PC-3 prostate, 21.3%. Further, the results for the growth in the assay with SK-MEL-5 melanoma, in the assay with UACC-62 melanoma and in the assay with SK-MEL-28 melanoma were 16.4%, 26.8% and 69.9%, respectively.

On to `Fc1ccc(NC(=S)c2ccccc2)cc1`, for which the growth in the assay on HCT-15 colon was 102%; with HT29 colon, 109%; in the assay on SNB-75 CNS, 99.7%; in the assay on SNB-19 CNS it was 100%; with U251 CNS, 98.5%; in the assay with PC-3 prostate it was 100%. Also, the growth in the assay on UACC-62 melanoma was 88.9%; in the assay with LOX IMVI melanoma, 112%; in the assay on SK-MEL-28 melanoma, 102%.

Regarding `C[C@]12CCc3c(ccc4cc(O)ccc34)[C@@H]1CC[C@H]2O`, the growth in the assay on HCT-15 colon was 93.4%; with HT29 colon it was 104%; with SNB-75 CNS it was 89.2%; with SNB-19 CNS it was 87.2%; with U251 CNS, 101%; in the assay on PC-3 prostate, 88.8%. The growth in the assay with SK-MEL-5 melanoma is 101%; in the assay with UACC-62 melanoma it was 61.4%; with SK-MEL-28 melanoma, 99.3%.

On to `CCOC(=O)c1sc2nc(-c3cc(OC)c(OC)c(OC)c3)nc(N3CCOCC3)c2c1C`, for which the growth with HCT-15 colon was 29.1%; in the assay on HT29 colon, 40.6%; in the assay with SNB-75 CNS it was 56.2%; with SNB-19 CNS, 53.2%; in the assay on U251 CNS, 36.2%; in the assay with PC-3 prostate, 14.2%. The growth in the assay with UACC-62 melanoma is 15.7%; in the assay on LOX IMVI melanoma, 45.1%; with SK-MEL-28 melanoma, 42.2%.

Regarding `O=C(NCCCNC(=O)OCc1ccc2c(Br)cc(Br)c(O)c2n1)OCc1ccc2c(Br)cc(Br)c(O)c2n1`, the growth in the assay with HCT-15 colon was -34.4% (active); in the assay with HT29 colon, -73% (active); in the assay on SNB-75 CNS, -87.6% (active); in the assay with SNB-19 CNS it was 44.6%; with U251 CNS, -70.4% (active); in the assay on PC-3 prostate, -25.5% (active). Further, the growth is -87.1% (active) with UACC-62 melanoma, -92% (active) in the assay with LOX IMVI melanoma and -75.9% (active) with SK-MEL-28 melanoma.

Regarding `COc1cc2c(c(Br)c1N)-c1cc(Br)c(N)cc1C2=O`, the growth in the assay with HCT-15 colon is 81.3%; with HT29 colon, 86.2%; in the assay with SNB-75 CNS, 25.9%; with SNB-19 CNS, 69.1%; with U251 CNS, 57.3%; in the assay on PC-3 prostate, 93.2%. The growth is 74.9% in the assay with UACC-62 melanoma, 68.8% in the assay with LOX IMVI melanoma and 81.4% in the assay on SK-MEL-28 melanoma.

As to `CN(C)c1ccc(N=Nc2ccc3ccccc3c2)cc1`, the growth is 55.5% with HCT-15 colon; 78.7% in the assay with HT29 colon; 77.4% in the assay on SNB-75 CNS; 100% with SNB-19 CNS; 76.3% with U251 CNS; 75.6% in the assay with PC-3 prostate. Also, the growth with UACC-62 melanoma was 90.8%; in the assay on LOX IMVI melanoma, 72.6%; with SK-MEL-28 melanoma, 103%.

Turning to `CC1(C)C(=O)/C(=C\c2cccnc2)C[C@]2(C)[C@H]3CC[C@@H]4[C@H]5[C@H](C(=O)/C=C/c6cccnc6)CC[C@]5(C(=O)O)CC[C@@]4(C)[C@]3(C)CC[C@@H]12`, the growth is -74.6% [100 µM] (active) with HCT-15 colon; -72% [100 µM] (active) in the assay on HT29 colon; -96.5% [100 µM] (active) in the assay on SNB-75 CNS; -83.3% [100 µM] (active) with SNB-19 CNS; -82.3% [100 µM] (active) with U251 CNS; -38.4% [100 µM] (active) in the assay with PC-3 prostate. Further, the growth in the assay with UACC-62 melanoma was -89.8% [100 µM] (active); in the assay with LOX IMVI melanoma it was -68.9% [100 µM] (active); with SK-MEL-28 melanoma, -71.7% [100 µM] (active).

As to `C=C(C)[C@@H]1CC[C@]2(C(=O)N3CCN(C)CC3)CC[C@]3(C)[C@H](CC[C@@H]4[C@@]5(C)C/C(=C/c6ccncc6)[C@H](O)C(C)(C)[C@@H]5CC[C@]43C)[C@@H]12`, the growth was -28.6% [100 µM] (active) in the assay on HCT-15 colon; -65.8% [100 µM] (active) in the assay on HT29 colon; 4.76% [100 µM] (active) in the assay with SNB-75 CNS; 14.4% [100 µM] in the assay with SNB-19 CNS; -70.5% [100 µM] (active) in the assay on U251 CNS; -20.2% [100 µM] (active) with PC-3 prostate. Moreover, the growth is -56% [100 µM] (active) in the assay on UACC-62 melanoma, -77.3% [100 µM] (active) in the assay with LOX IMVI melanoma and -54.3% [100 µM] (active) with SK-MEL-28 melanoma.

These data come from PubChem BioAssay (NCI).
